Data on nine compounds can be found in PubChem BioAssay (NCI).

Experiment [1] in a line: NCI Yeast Anticancer Drug Screen. Data for the rad50 strain (AID 155).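 Note: 0% = growth of vehicle-only cultures of the same strain.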 To be noted: S. cerevisiae rad50 strain growth inhibition, stronger effect = higher value. An outline of the steps:
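Genetically altered yeast (DNA repair pathway); compound treatment; growth inhibition vs vehicle ctrl.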

Experiment [2] can be described thus: NCI Yeast Anticancer Drug Screen. Data for the mec2-1 strain (AID 157). The following applies: S. cerevisiae mec2-1 strain, stronger effect = higher value. An outline of the steps: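 Compounds were applied to mec2-1 yeast cells. Their growth was then compared with that of vehicle-treated cultures to give growth inhibition.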
Experiment [3] can be described thus: NCI Yeast Anticancer Drug Screen. Data for the sgs1 mgt1 strain (AID 161).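 Note: 0% = growth of cultures given vehicle only.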 The following applies: S. cerevisiae sgs1 mgt1 strain, stronger effect = higher value. An outline of the steps:
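Growth of a repair-deficient yeast mutant was monitored after compound treatment and expressed as inhibition relative to vehicle-treated cultures.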

Experiment [4] can be described thus: NCI Yeast Anticancer Drug Screen. Data for the cln2 rad14 strain (AID 165).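 Note: 0% = growth equal to vehicle treated cultures.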 The following applies: S. cerevisiae cln2 rad14 strain, stronger effect = higher value. Summed up:
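Strain: cln2 rad14 yeast, altered in cell cycle control and DNA damage repair. Read-out: growth inhibition vs vehicle.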

Experiment [5] can be described thus: NCI Yeast Anticancer Drug Screen. Data for the bub3 strain (AID 167). The following applies: S. cerevisiae bub3 mutant strain, stronger effect = higher value. An outline of the steps: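 Yeast carrying a defined mutation is treated with each compound, and growth is compared with that of vehicle-exposed cells to give inhibition.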
Experiment [6] can be described thus: NCI Yeast Anticancer Drug Screen. Data for the mlh1 rad18 strain (AID 175). To be noted: S. cerevisiae mlh1 rad18 strain growth inhibition, stronger effect = higher value. Summed up:
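A repair-deficient yeast strain is exposed to test compound, and growth is scored relative to vehicle-treated controls.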

[7] abbreviates: at 5.0 µM (retest, dose inferred, filed as 0.5).
The mark [8] stands for this setting: at 50.0 µM (retest, dose inferred, filed as 5.0).

The structures appear in SMILES notation. About 79,000 compounds went through this panel and 15% of them were active in at least one assay; those are over-represented in the sample as a whole. Values without a mark were called inactive. The source made the active and inactive calls. Cut-off read from the data, not from the text of the source: active = growth inhibition above about 70%; inactive = the rest.

`CCCCCCCCCCCCCCCCOS(=O)(=O)O`: the growth inhibition in experiment [1] (setting [7]) is 24%; in experiment [1] (setting [8]) it was 99% (active); in experiment [1] (at 50.0 µM), 98% (active); in experiment [2] (setting [7]), 13%; in experiment [2] (setting [8]), 100% (active); in experiment [2] (at 50.0 µM), 98.5% (active). Also, the growth inhibition in experiment [3] (setting [7]) is 49%; in experiment [3] (setting [8]) it was 100% (active); in experiment [3] (at 50.0 µM) it was 98.8% (active); in experiment [4] (setting [7]), 5%; in experiment [4] (setting [8]), 99% (active); in experiment [4] (at 50.0 µM), 97.7% (active). Also, the growth inhibition in experiment [5] (setting [7]) was 20%; in experiment [5] (setting [8]), 100% (active); in experiment [5] (at 50.0 µM) it was 98.8% (active); in experiment [6] (setting [7]) it was 42%; in experiment [6] (setting [8]) it was 100% (active); in experiment [6] (at 50.0 µM), 99% (active).

Regarding `COc1ccc(C2(O)c3ccccc3C(=O)C2c2ccccn2)cc1` (configuration not stated), the growth inhibition in experiment [1] (setting [7]) is 99% (active); in experiment [1] (setting [8]) it was 10%; in experiment [1] (at 50.0 µM), 99% (active); in experiment [2] (setting [7]) it was 98% (active); in experiment [2] (setting [8]) it was -5%; in experiment [2] (at 50.0 µM), 99% (active). In addition, the growth inhibition in experiment [3] (setting [7]) was 98% (active); in experiment [3] (setting [8]), -1%; in experiment [3] (at 50.0 µM), 99.3% (active); in experiment [4] (setting [7]), 97% (active); in experiment [4] (setting [8]), -1%; in experiment [4] (at 50.0 µM), 98.8% (active). Further, the growth inhibition in experiment [5] (setting [7]) is 99% (active); in experiment [5] (setting [8]) it was 7%; in experiment [5] (at 50.0 µM) it was 99.3% (active); in experiment [6] (setting [7]) it was 99% (active); in experiment [6] (setting [8]) it was 4%; in experiment [6] (at 50.0 µM), 98.9% (active).

For the compound `CCCCCCN(CCCCCC)CCCCCC`, the growth inhibition is 3% in experiment [1] (setting [7]); -4% in experiment [1] (setting [8]); 28.6% in experiment [1] (at 50.0 µM); -2% in experiment [2] (setting [7]); -7% in experiment [2] (setting [8]); 10.8% in experiment [2] (at 50.0 µM). Also, the growth inhibition in experiment [3] (setting [7]) is 0%; in experiment [3] (setting [8]), -2%; in experiment [3] (at 50.0 µM), 9.75%; in experiment [4] (setting [7]), -37%; in experiment [4] (setting [8]), -6%; in experiment [4] (at 50.0 µM) it was 3.55%. Further, the growth inhibition is 10% in experiment [5] (setting [7]); 12% in experiment [5] (setting [8]); 7.8% in experiment [5] (at 50.0 µM); -3% in experiment [6] (setting [7]); 3% in experiment [6] (setting [8]); 35.8% in experiment [6] (at 50.0 µM).

For the compound `CCCCNC(=S)NC1OC(CO)C(O)C(O)C1O` (configuration not stated), the growth inhibition is 2% in experiment [1] (setting [7]); 7% in experiment [1] (setting [8]); 99.3% (active) in experiment [1] (at 50.0 µM); 2% in experiment [2] (setting [7]); 10% in experiment [2] (setting [8]); 99.4% (active) in experiment [2] (at 50.0 µM). Further, the growth inhibition in experiment [3] (setting [7]) was -1%; in experiment [3] (setting [8]), 0%; in experiment [3] (at 50.0 µM), 99.5% (active); in experiment [4] (setting [7]), -4%; in experiment [4] (setting [8]), -3%; in experiment [4] (at 50.0 µM), 99% (active). Further, the growth inhibition in experiment [5] (setting [7]) is -4%; in experiment [5] (setting [8]) it was -4%; in experiment [5] (at 50.0 µM) it was 99.2% (active); in experiment [6] (setting [7]) it was -1%; in experiment [6] (setting [8]) it was 20%; in experiment [6] (at 50.0 µM), 99% (active).

Regarding `[O-][n+]1onc2ncccc21`, the growth inhibition in experiment [1] (setting [7]) is 34%; in experiment [1] (setting [8]), 98% (active); in experiment [1] (at 50.0 µM) it was 99.1% (active); in experiment [2] (setting [7]), 38%; in experiment [2] (setting [8]), 99% (active); in experiment [2] (at 50.0 µM), 99.5% (active). Moreover, the growth inhibition in experiment [3] (setting [7]) was 54%; in experiment [3] (setting [8]), 99% (active); in experiment [3] (at 50.0 µM) it was 99.2% (active); in experiment [4] (setting [7]) it was 33%; in experiment [4] (setting [8]), 99% (active); in experiment [4] (at 50.0 µM) it was 99.2% (active). In addition, the growth inhibition in experiment [5] (setting [7]) is 66%; in experiment [5] (setting [8]), 98% (active); in experiment [5] (at 50.0 µM), 99.2% (active); in experiment [6] (setting [7]) it was 63%; in experiment [6] (setting [8]) it was 99% (active); in experiment [6] (at 50.0 µM), 99.3% (active).

For `Cc1cccc2c1CC1(C2)Cc2c(C)cccc2C1=O` (configuration not stated), the growth inhibition is -3% in experiment [1] (setting [7]); 87% (active) in experiment [1] (setting [8]); 36.9% in experiment [1] (at 50.0 µM); -30% in experiment [2] (setting [7]); 78% (active) in experiment [2] (setting [8]); 42.1% in experiment [2] (at 50.0 µM). Besides, the growth inhibition in experiment [3] (setting [7]) was -23%; in experiment [3] (setting [8]), 68%; in experiment [3] (at 50.0 µM), 57.6%; in experiment [4] (setting [7]), 26%; in experiment [4] (setting [8]), 20%; in experiment [4] (at 50.0 µM), 55.5%. Besides, the growth inhibition in experiment [5] (setting [7]) was 21%; in experiment [5] (setting [8]), 92% (active); in experiment [5] (at 50.0 µM) it was 70% (active); in experiment [6] (setting [7]), -11%; in experiment [6] (setting [8]), 52%; in experiment [6] (at 50.0 µM), 50.4%.

Turning to `CCCCCCCCCCCCCCCC(=O)NCCN(C)C`, the growth inhibition is -2% in experiment [1] (setting [7]); 98% (active) in experiment [1] (setting [8]); 98.7% (active) in experiment [1] (at 50.0 µM); -2% in experiment [2] (setting [7]); 99% (active) in experiment [2] (setting [8]); 97% (active) in experiment [2] (at 50.0 µM). The growth inhibition in experiment [3] (setting [7]) was 23%; in experiment [3] (setting [8]) it was 98% (active); in experiment [3] (at 50.0 µM), 56.8%; in experiment [4] (setting [7]) it was -3%; in experiment [4] (setting [8]), 99% (active); in experiment [4] (at 50.0 µM), 88.8% (active). Further, the growth inhibition was -5% in experiment [5] (setting [7]); 99% (active) in experiment [5] (setting [8]); 97% (active) in experiment [5] (at 50.0 µM); 1% in experiment [6] (setting [7]); 98% (active) in experiment [6] (setting [8]); 98.8% (active) in experiment [6] (at 50.0 µM).

Consider `O=Cc1ccc(O)cc1O`, for which the growth inhibition is 8% in experiment [1] (setting [7]); 24% in experiment [1] (setting [8]); 58.5% in experiment [1] (at 50.0 µM); 8% in experiment [2] (setting [7]); 16% in experiment [2] (setting [8]); 29.6% in experiment [2] (at 50.0 µM). Further, the growth inhibition in experiment [3] (setting [7]) was 7%; in experiment [3] (setting [8]), 15%; in experiment [3] (at 50.0 µM), 25.8%; in experiment [4] (setting [7]) it was 4%; in experiment [4] (setting [8]) it was 14%; in experiment [4] (at 50.0 µM) it was -38.6%. Also, the growth inhibition was 7% in experiment [5] (setting [7]); 10% in experiment [5] (setting [8]); 55.4% in experiment [5] (at 50.0 µM); 1% in experiment [6] (setting [7]); 13% in experiment [6] (setting [8]); 59% in experiment [6] (at 50.0 µM).

Regarding `O=S(=O)(Nc1ccccc1Cl)c1ccccc1`, the growth inhibition is 19% in experiment [1] (setting [7]); 80% (active) in experiment [1] (setting [8]); 74.8% (active) in experiment [1] (at 50.0 µM); 1% in experiment [2] (setting [7]); 88% (active) in experiment [2] (setting [8]); 81.7% (active) in experiment [2] (at 50.0 µM). For the same compound, the growth inhibition in experiment [3] (setting [7]) was 4%; in experiment [3] (setting [8]), 91% (active); in experiment [3] (at 50.0 µM), 78.7% (active); in experiment [4] (setting [7]), 24%; in experiment [4] (setting [8]), 81% (active); in experiment [4] (at 50.0 µM) it was 73.1% (active). Besides, the growth inhibition is -32% in experiment [5] (setting [7]); 90% (active) in experiment [5] (setting [8]); 81.1% (active) in experiment [5] (at 50.0 µM); -2% in experiment [6] (setting [7]); 84% (active) in experiment [6] (setting [8]); 69.2% in experiment [6] (at 50.0 µM).
